An excerpt weighted towards active compounds, which were near 3.1% of everything screened.
PAFAH1B3 FP inh = PAFAH1B3 enzyme inhibitors, primary screen, biochemical, fluorescence polarization, human | AID 492972, 2010 | recombinant PAFAH1B3, FP-rhodamine probe | inhibition, % at 3.39 µM | actives 0.28% (n = 340,000) | Platelet-activating factor acetylhydrolase IB subunit alpha1 (Homo sapiens), Q15102;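 active = inhibition above the screen-wide average of all tested compounds plus 3 SD, cut at about 25% in these data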;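 also: 0% = enzyme with DMSO only and 100% = wells lacking PAFAH1B3 protein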
Target sequence (Q15102 whole entry, looked up): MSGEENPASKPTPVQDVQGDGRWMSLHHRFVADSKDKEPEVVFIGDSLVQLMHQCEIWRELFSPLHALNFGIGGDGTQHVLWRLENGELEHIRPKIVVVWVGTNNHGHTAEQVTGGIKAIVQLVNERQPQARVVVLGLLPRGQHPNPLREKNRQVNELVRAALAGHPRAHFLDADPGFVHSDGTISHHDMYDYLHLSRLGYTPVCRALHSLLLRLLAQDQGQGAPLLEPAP
Rin1 Abl inh = inhibitors of Rin1-Abl protein binding, primary screen, biochemical, TR-FRET. actives 0.4% (n = 360,000). AID 588664, 2011. inhibition, % at 7.35 µM; in the data active = inhibition above about 5%, passing the limit was not always enough
PAFAH1B2 FP inh = PAFAH1B2 enzyme inhibitors, primary screen, biochemical, fluorescence polarization, human; actives 1.2% (n = 340,000); inhibition, % at 3.39 µM; recombinant PAFAH1B2, FP-rhodamine activity probe; AID 492953, 2010;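 active = inhibition above the mean of all tested compounds plus 3 SD, cut at about 24% in these data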;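 also: 0% = enzyme with DMSO and 100% = wells lacking PAFAH1B2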
Target sequence (P68402 whole entry, looked up): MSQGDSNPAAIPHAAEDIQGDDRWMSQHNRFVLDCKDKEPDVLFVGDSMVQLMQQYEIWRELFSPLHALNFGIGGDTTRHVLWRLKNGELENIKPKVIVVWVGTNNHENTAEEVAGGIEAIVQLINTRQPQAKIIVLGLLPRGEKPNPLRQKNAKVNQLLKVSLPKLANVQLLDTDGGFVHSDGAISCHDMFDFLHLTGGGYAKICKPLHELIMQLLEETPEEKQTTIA
pPAFAH inh = pPAFAH enzyme inhibitors, primary screen, biochemical, fluorescence polarization, human; actives 1.5% (n = 330,000); inhibition, % at 3.39 µM; AID 463082, 2010; Platelet-activating factor acetylhydrolase (Homo sapiens), Q13093; recombinant pPAFAH, FP-rhodamine probe fluorescence polarization;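 active = inhibition above the mean inhibition across the screen plus 3 SD, cut at about 25% in these data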;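 also: inhibitors block binding of the rhodamine activity-based probe so polarization drops; 0% = enzyme with DMSO and 100% = wells lacking pPAFAH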
E coli Lon inh = inhibitors of E. coli Lon protease, primary screen, biochemical, fluorescence polarization | inhibition, % at 7.94 µM | purified E. coli Lon protease | actives 0.42% (n = 360,000); in the data active = inhibition above about 13%, passing the limit was not always enough;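 also: 0% = enzyme with probe and DMSO and 100% = no enzyme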
PAFAH2 inh = PAFAH2 enzyme inhibitors, primary screen, biochemical, fluorescence polarization, human. recombinant PAFAH2, FP-rhodamine activity probe. inhibition, % at 3.39 µM. actives 0.99% (n = 340,000). AID 492956, 2010;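 active = inhibition above the mean over all tested compounds plus 3 SD, cut at about 30% in these data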;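 also: inhibitors block probe labeling of enzyme so polarization drops; 0% = enzyme with DMSO and 100% = wells lacking PAFAH2 protein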
The depositor's hits bear a star; x = no result shown.

SMILES | PAFAH1B3 FP inh | Rin1 Abl inh | PAFAH1B2 FP inh | pPAFAH inh | E coli Lon inh | PAFAH2 inh
Cc1ccc(NC(=O)c2cc(C)n(-c3ccccc3)c2C)cc1 | 0 | -1 | -3 | 10 | -5 | -2
Cc1ccc(S(=O)(=O)N(C)C)cc1NC(=O)CN1C(=O)NC(Cc2c[nH]c3ccccc23)C1=O (stereo unspecified) | -2 | 1 | 8 | 1 | 1 | -2
O=C(COC(=O)c1ccc2c(c1)S(=O)(=O)c1ccccc1C2=O)NC1CC1 | 3 | 0 | 2 | 30* | 4 | -3
CC(C)(C)NC(=O)C(=O)NNC(=O)COc1ccc(Br)cc1 | 3 | -1 | 31* | 0 | 1 | 1
COc1ccc(C(C(=O)NC2CCCCC2)N(C(=O)c2ccco2)c2ccccc2C(C)=O)cc1OC (stereo unspecified) | 0 | 0 | 2 | -4 | 7 | 7
C[C@@H]1CN([C@H](C)CO)C(=O)CCCn2cc(nn2)CO[C@H]1CN(C)C(=O)Nc1ccccc1 | x | 0 | x | x | -16 | x
CSCC[C@H](NC(=O)N1CCn2c1nc1ccccc12)C(=O)NCC1CCCO1 (stereo partly specified) | 3 | 2 | 0 | 8 | -8 | 8
c1ccc(CNc2nc(CN3CCOCC3)nc3scc(-c4ccccc4)c23)cc1 | 1 | 0 | 4 | 34* | 1 | 0
CC(=O)Nc1ccc(NC(=O)CSc2nnc(C)n2-c2ccccc2)cc1 | 8 | -2 | -1 | 2 | -14 | 1
COc1ccc2cc(C(=O)C3CCCN(C(=O)c4cccnc4)C3)ccc2c1 (stereo unspecified) | 1 | -12 | 7 | 5 | -4 | 1
O=C(COC(=O)c1cccc(Br)c1)Nc1ccc2[nH]c(=O)[nH]c2c1 | 2 | -3 | -8 | -5 | -1 | -15
CCc1nnc(NC(=O)CC23CC4CC(CC(Br)(C4)C2)C3)s1 | 10 | -2 | 27* | 9 | 16 | 2
O=C(NNC(=O)C1CCN(S(=O)(=O)c2ccc(Cl)cc2)CC1)c1ccc(Cl)cc1 | 8 | 1 | 13 | -1 | 1 | 5
N#Cc1c(N)[nH]c2ccc(Sc3ccccc3)cc12 | 14 | 0 | 35* | x | -4 | 7
O=C(Cn1cnc2scc(-c3cccc([N+](=O)[O-])c3)c2c1=O)NCc1ccco1 | 4 | -1 | -4 | 26* | 1 | 18
O=C(CCNS(=O)(=O)c1ccccc1)OCC(=O)c1ccc(Br)cc1 | -1 | 2 | 11 | 21 | -14 | 3
O=C(NCCc1ccccc1)c1ccc(=O)oc1 | -5 | -2 | 4 | -5 | 3 | 7
CC1COCC(C)N1C1=C(Cl)C(=O)c2ccccc2C1=O (stereo unspecified) | 44* | -2 | 35* | x | 7 | 43*
CCC1=NN2C(=N)/C(=C\c3cccn3-c3ccc(Cl)cc3)C(=O)N=C2S1 | 1 | 3 | 42* | 3 | -1 | 5
Cc1cccc(NC(=O)CN(CC2CCCO2)C(=O)c2cc3ccccc3o2)c1C (stereo unspecified) | 6 | 1 | -1 | x | -23 | -1
O=C(NCCC(=O)N1CCC2(CC1)NCCc1[nH]cnc12)c1cccc(Cl)c1 | 2 | 4 | -3 | 2 | 4 | 6
Cc1nc(SCc2ccc(Br)cc2)[nH]c(=O)c1C | 0 | -5 | 74* | 34* | 2 | -18
CC1CCc2c(sc3nc(CN4CCOCC4)nc(NS(=O)(=O)c4cccc([N+](=O)[O-])c4)c23)C1 (stereo unspecified) | 6 | 0 | 0 | 25* | 0 | 6
CC(C)(C)c1ccc(CNC(=O)C2CCCN2C(=O)Nc2ccccc2)cc1 (stereo unspecified) | -1 | 0 | 25* | -2 | -1 | 3
CN(C)Cc1csc(NC(=O)Nc2ccccc2-c2ccccc2)n1 | x | 1 | x | x | -15 | x
SMILES | PAFAH1B3 FP inh | Rin1 Abl inh | PAFAH1B2 FP inh | pPAFAH inh | E coli Lon inh | PAFAH2 inh
CCOCCCNC(=O)Cc1c(C(=O)O)[nH]c2ccc(Cl)cc12 | -4 | -2 | 30* | -1 | -3 | 0
CCCCn1c(CCC(=O)O)ccc1-c1cccs1 | -2 | -2 | 10 | 28* | -11 | 4
CC(=O)c1ccc2c(c1)C1C=CCC1C(c1cc3c(cc1Br)OCO3)N2 (stereo unspecified) | 8 | -1 | 1 | 3 | -1 | 1
COc1cc(/C=C(\C#N)c2nc3ccccc3s2)cc([N+](=O)[O-])c1O | 42* | 2 | 29* | x | -34 | 55*
CCOC(=O)c1c(NC(=O)CSc2nnc(C)s2)sc2c1CCC(CC)C2 (stereo unspecified) | -17 | 4 | -1 | 26* | -5 | -11
COc1cccc(OC)c1C(=O)OCC(=O)NCC(C)C | 0 | 3 | 8 | 3 | 0 | 14
CCN(CC)S(=O)(=O)c1cc(C(=O)OCC(=O)Nc2cccc(C)c2C)ccc1F | 10 | 0 | 0 | 23 | -5 | 24
O=C(COC(=O)/C=C/c1ccccc1)NC1CCS(=O)(=O)C1 (stereo unspecified) | 11 | 1 | -4 | 2 | -5 | 6
O=C(CSc1n[nH]c(-c2ccc(S(=O)(=O)NC3CCCCC3)cc2)n1)N1CCCC1 | 10 | -2 | 13 | 28* | -5 | 3
O=c1c2c3c(sc2[nH]c(=S)n1Cc1ccco1)CCC3 | 3 | -9 | 3 | 25* | 6 | 19
CC(NC(=O)COC(=O)c1ccccc1O)C1CC2CCC1C2 (stereo unspecified) | 6 | 1 | 13 | 8 | 2 | 24
CCOc1ccc(NC(=O)c2cc3n(n2)C(C(F)(F)F)CC(c2ccco2)N3)cc1 (stereo unspecified) | 1 | 1 | -2 | 33* | -12 | 4
CC1(C)CC(NC(=O)C(=O)NCCc2ccc(Cl)cc2)CC(C)(C)N1 | 4 | 2 | 7 | -3 | -2 | 1
O=C(N/N=C/c1cccc(O)c1)c1ccc(NC(=O)C2CCCCC2)cc1 | -1 | 2 | -15 | x | -10 | -12
O=C(COC(=O)c1ccccn1)Nc1ncc(C(F)(F)F)cc1Cl | 3 | 1 | 1 | 6 | -9 | -12
O=C(Nc1ccc(Oc2ccccc2)cc1)c1ccc(Cn2c(=O)[nH]c3ccsc3c2=O)cc1 | -11 | 2 | 6 | -11 | -5 | -17
Cc1cccc(C)c1NCC(=O)N1CCN(Cc2ccccc2)CC1 | 5 | -2 | 3 | 7 | -3 | 10
COc1ccc(NS(=O)(=O)c2cccc(C(=O)NCc3ccco3)c2)cc1 | 6 | 2 | 1 | 23 | -8 | 3
O=C1OCCN1CCNCc1cn(-c2ccc(F)cc2)nc1-c1ccccc1Cl | 10 | 2 | -1 | 5 | -4 | -4
O=C(C1CCCCC1)N1CCN(S(=O)(=O)c2ccc(Cl)cc2)CC1 | 2 | 0 | 27* | 4 | 9 | -4
